Screening data: PubChem BioAssay, Broad Institute
Shown are actives, neighbours in structure and some others; about 3.9% of the full set was active somewhere.
NSD2 inh – NSD2 (human) methyltransferase inhibition | O96028 | actives 0.54% (n = 310,000) | AID 743445 | inhibition, % at 12.5 µM | NSD2 peptide methylation, AlphaScreen, 120 min; in the data active means inhibition above about 50%
Casp6 inh – blocks human caspase-6 cleavage activity; purified caspase-6, Z-VEID-R110 cleavage fluorescence; inhibition, % at 12.5 µM; actives 0.53% (n = 350,000); P55212;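 active means mean inhibition across replicates at least about 35%, with every replicate also reaching that limit, limit read from the data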;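 further: 0% = median of neutral control wells and 100% = no fluorescence left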
ALR inh – human ALR oxidase inhibition via reduced H2O2; P55789; purified ALR, DTT oxidation, H2O2 HRP-luminol luminescence; inhibition, % (test concentration not listed); actives 3.8% (n = 290,000);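 active means mean replicate inhibition above about 79%, with every replicate also reaching it, limit read from the data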
SUMO Mot1 rescue – blocks SUMOylation pathway, rescuing yeast Mot1-301 growth; S. cerevisiae Mot1-301 growth rescue, ATP luminescence, 38.5C; percent above DMSO median, 100 means doubled; growth rescue, % at 18.8 µM; actives 1% (n = 320,000); AID 2716;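 active means every valid replicate shows activation above 250% relative to neutral control wells; inactive means the rest, any valid replicate at or below 250%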;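 further: OY570 slx delta 5 strain wells were the positive control but not used for scaling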
CDK5 p35 inh – inhibitors of human CDK5/p35 kinase. Recombinant CDK5/p35, ADP-Glo luminescence, 60 min. inhibition, % at 10 µM. actives 0.01% (n = 330,000). AID 488839;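 active means highest replicate inhibition of at least 50% and at least 75% of replicates reaching 50%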;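 further: plate controls were DMSO neutral control for no effect and GW8510 at 10 µM for full effect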
Target sequence (Q00535 whole entry, looked up): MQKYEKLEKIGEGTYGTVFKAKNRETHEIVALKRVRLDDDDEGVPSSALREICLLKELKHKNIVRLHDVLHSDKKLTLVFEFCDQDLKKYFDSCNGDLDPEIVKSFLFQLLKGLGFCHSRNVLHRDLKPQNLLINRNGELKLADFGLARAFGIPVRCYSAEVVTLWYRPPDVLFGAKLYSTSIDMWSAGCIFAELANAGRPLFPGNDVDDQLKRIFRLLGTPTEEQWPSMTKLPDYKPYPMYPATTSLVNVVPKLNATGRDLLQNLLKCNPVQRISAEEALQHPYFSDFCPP
Target sequence (Q15078 whole entry, looked up): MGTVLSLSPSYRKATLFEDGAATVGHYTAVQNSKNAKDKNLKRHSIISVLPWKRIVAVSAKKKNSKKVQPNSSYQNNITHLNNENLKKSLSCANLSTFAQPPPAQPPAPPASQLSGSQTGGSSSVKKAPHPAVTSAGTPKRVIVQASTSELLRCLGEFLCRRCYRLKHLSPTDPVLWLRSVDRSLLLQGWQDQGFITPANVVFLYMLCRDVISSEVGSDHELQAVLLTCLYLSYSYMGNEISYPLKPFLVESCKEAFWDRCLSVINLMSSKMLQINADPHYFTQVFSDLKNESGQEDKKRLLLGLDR
Glyco luc inh – N-linked glycosylation inhibition; D54 ERlucT glycosylation luciferase reporter, 24 h; percent of 100 nM tunicamycin response; reporter increase, % at 12.5 µM; actives 0.23% (n = 360,000); AID 588692;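 active means mean luciferase reporter signal, scaled so untreated is 0 and the glycosylation-blocking control 100, at or above a set limit in every replicate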;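 further: luciferase carries N-glycosylation sites so blocking glycosylation raises the light; 0% = median of neutral control wells and 100% = median of 100 nM tunicamycin wells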
Numbers without * were called inactive; ? = inconclusive; . = no result given; + = active, no number.

SMILES	NSD2 inh	Casp6 inh	ALR inh	SUMO Mot1 rescue	CDK5 p35 inh	Glyco luc inh
Cc1ccccc1N1CCN(C2CCCN(C(=O)CCC(=O)N(C)C)C2)CC1 (stereo unspecified)	2	-3	.	294*	-1	1
N#C/C(=C/c1cc[nH]c1)C(N)=S	.	4	.	295*	0	0
Cc1nn(CCCC(=O)NCCc2ccccc2)c(=O)c2nn(-c3ccccc3)c(C)c12	-3	50*	-2	-17	0	2
O=C(NC1CCSC1=O)c1ccc(Oc2ccc(F)cc2)nc1 (stereo unspecified)	0	.	-22	63	-1	-5
CCCN(C)C[C@@H]1Oc2ncc(-c3cccnc3)cc2C(=O)N([C@H](C)CO)C[C@H]1C	.	-13	.	.	.	.
O=C(NNc1ccccc1)C(=O)NNS(=O)(=O)c1ccc(CCCl)cc1	-4	5	99*	-26	1	-1
CCNC(=O)C[C@@H]1CC[C@@H](NS(=O)(=O)c2ccc(C)cc2)[C@H](CO)O1	.	3	.	.	.	.
O=C(N/N=C/c1ccc(O)cc1)c1ccncc1	0	-2	99*	-2	0	1
C[C@@H]1CN([C@H](C)CO)C(=O)CCCn2nncc2CO[C@@H]1CN(C)C(=O)Nc1ccc(C(F)(F)F)cc1	.	3	.	.	.	.
O=C(NCc1ccccn1)c1ccccc1OCc1ccc(Cl)cc1Cl	-1	-2	14	30	-2	-2
C[C@@H]1CCCCO[C@H](CN(C)S(=O)(=O)c2ccc(Cl)cc2)[C@H](C)CN([C@@H](C)CO)C(=O)c2cc(NC(=O)CCCN(C)C)ccc2O1	.	-24	.	.	.	.
CCOC(=O)Cc1csc(NC(=O)CSc2nnc(-c3ccncc3)n2Cc2ccco2)n1	-2	.	97*	-2	1	2
CCN(CC)CCn1c2ccccc2c2n[nH]c(=S)nc21	48	-25	94*	2	2	0
CC(C)CNc1nc(S(=O)(=O)c2ccccc2)c(Cl)s1	-1	-3	1	-11	0	-2
COc1cccc(NC(=O)CNCc2ccccc2)c1	-2	-2	4	3	1	0
Cc1cc(NCc2ccccn2)ccc1Br	2	3	99*	-3	-1	-1
CO[C@@H](CN(C)S(=O)(=O)c1cccc(Cl)c1)[C@H](C)CN([C@@H](C)CO)S(=O)(=O)c1cccc(Cl)c1	.	-2	.	.	.	.
COc1cc(C(=O)N/N=C/c2ccc(OC(=O)c3ccccc3)c(OC)c2)ccc1O	1	0	-2	-14	-4	0
O=C(C[C@H]1C[C@H]2c3cc(NC(=O)Cc4ccncc4)ccc3O[C@H]2[C@H](CO)O1)NCCN1CCCCC1	.	5	.	.	.	.
C[C@H](CO)N1C[C@H](C)[C@H](CN(C)C(=O)Nc2ccc(F)cc2)Oc2ccc(NC(=O)Nc3cccc4ccccc34)cc2C1=O	.	1	.	.	.	.
CO[C@@H]1CN(C)C(=O)c2cc(NC(C)=O)ccc2OC[C@H](C)N(CCc2ccccc2)C[C@H]1C	.	-1	.	.	.	.
C/C(=N\NC(=O)c1ccccc1O)C1CC1	-3	42*	-1	65	0	-10
N=c1c2c3c(sc2ncn1Cc1ccco1)CCCCC3	5	.	92*	-17	0	2
O=C(O)c1ccccc1O	.	.	-11	0	-6	0
COC(C/C=C/C(=O)[C@H](C)OCc1ccccc1)OC	.	.	87*	65	-1	?
SMILES	NSD2 inh	Casp6 inh	ALR inh	SUMO Mot1 rescue	CDK5 p35 inh	Glyco luc inh
O=C1N/C(=N\S(=O)(=O)Cc2ccccc2)S/C1=C/c1cc([N+](=O)[O-])ccc1O	15	19	97*	-3	-3	1
O=C(C(=O)N1CCN(c2ccccc2)CC1)c1c[nH]c2ccccc12	-1	6	51	-18	0	1
CNC(=S)Nc1ccc(Nc2ccccc2)cc1	41	.	99*	-28	1	-1
CCOC(=O)Cn1c(=O)cc(C)c2ccccc21	-4	1	.	-16	-2	2
Cc1noc(C)c1NC(=O)Nc1ccc2c(c1)C(=O)N([C@H](C)CO)C[C@H](C)[C@H](CN(C)Cc1ccc(C(F)(F)F)cc1)OCCCC[C@H](C)O2	.	2	.	.	.	.
S=C1NC2=C(CCCC2=C2SCCS2)C(c2ccccc2)N1 (stereo unspecified)	3	1	8	-23	-5	415*
O=C(c1ccncc1)N1CCN(C2CCC(c3ccccc3)CC2)CC1 (stereo unspecified)	4	0	5	305*	-3	-2
OC[C@H]1[C@@H](c2ccc(C#CC3(O)CCCC3)cc2)[C@H]2CN(Cc3cccnc3)CCCCN21	.	-1	.	.	.	.
C[C@H](CO)N1C[C@H](C)[C@@H](CN(C)Cc2ccc(Cl)c(Cl)c2)Oc2ccc(NC(=O)CCC(F)(F)F)cc2CC1=O	.	1	.	.	.	.
Cc1cccc(S(=O)(=O)N2CCCCN3[C@H](CO)[C@H](c4ccc(C#C[C@H](C)O)cc4)[C@H]3C2)c1	.	5	.	.	.	.
CCC(=O)NCC(c1ccco1)N1CCN(c2ccc(OC)cc2)CC1 (stereo unspecified)	.	-1	?	-14	1	1
CN(Cc1ccco1)C(=O)C(Cc1ccccc1)NS(=O)(=O)c1ccc2c(c1)CCC(=O)N2 (stereo unspecified)	.	5	78*	6	0	-3
COCCNC(=O)C[C@@H]1C[C@H]2c3cc(NC(=O)CC4CC4)ccc3O[C@H]2[C@@H](CO)O1	.	-1	.	.	.	.
C[C@H]1CN([C@@H](C)CO)S(=O)(=O)c2ccc(-c3ccccc3)cc2O[C@@H]1CN(C)C(=O)Cc1ccccc1	.	-1	.	.	.	.
COc1cccc(NC(=O)c2oc3ccc(S(=O)(=O)N4CCOCC4)cc3c2C)c1	-3	2	82*	12	0	1
CCOC(=O)c1c(N2CCN(c3ccccc3)CC2)cc(C)nc1C	-2	-1	97*	31	1	-2
Cc1cc(Cl)ccc1OCC(=O)N1CCCN(C(=O)COc2ccc(Cl)cc2C)CC1	-1	.	-12	-24	0	6
Cc1ccc(C)c(NC(=O)C(NCC(C)(C)N2CCOCC2)c2ccccc2)c1 (stereo unspecified)	-1	1	.	767*	1	3
O=C1c2ccccc2C(=O)N1CC1CCCO1 (stereo unspecified)	-1	.	1	368	1	3
O=C(NC1Cc2ccccc2C1)[C@@H]1[C@@H](CO)[C@@H]2Cn3c(ccc(-c4ccccc4)c3=O)[C@H]1N2	.	0	.	.	.	.
CCCCNC(=S)NNC(=O)C1=NN(c2cc(C)ccc2C)C(=O)CC1	0	-3	-1	1	1	1
CN(C)/C=N/c1sc2c(c1C#N)CCCC2	7	-1	100*	7	-4	-1
COc1ccc2[nH]c(C(=O)O)c(NS(=O)(=O)c3ccc(F)cc3)c2c1	1	-1	90*	6	-1	3
C#CCSc1nnc(-c2cccc3ccccc23)o1	-4	.	97*	1	0	-1
